# In PubChem BioAssay (NCATS):
# Inconclusive results are not listed. Entries that show only a call come without a potency. The source made the active and inactive calls. Calls come from the whole dose curve; as a rule, active = well fitted inhibition curve with a large enough effect; inconclusive = small, poorly fitted or top-dose-only effect; inactive = flat fitted curve, though single readings scatter.
# Columns and labels:
# Test in all cases: qHTS profiling for inhibitors of Plasmodium falciparum proliferation (AID 504749); note: nearly all actives have a fitted effect of over 60% in size
# Details in all cases: P. falciparum in erythrocytes, SYBR Green DNA, 72 h; series mostly up to 28.7 µM
# CP192 = tested on: CP192
# In short: (§1)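 P. falciparum-infected erythrocytes (0.3% parasitemia, 2.5% hematocrit final) were exposed to compounds for 72 h at 37 C in 5% CO2, then lysed with SYBR Green buffer overnight at room temperature; parasite DNA fluorescence was normalized to artemisinin and DMSO controls.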
# CP194 = tested on: CP194
# In short: as §1
# CP201 = tested on: CP201
# In short: as §1
# CP203 = tested on: CP203
# In short: as §1
# CP211 = tested on: CP211
# In short: as §1
# CP215 = tested on: CP215
# In short: as §1
# CP217 = tested on: CP217
# In short: as §1
# CP237 = tested on: CP237
# In short: as §1
# CP238 = tested on: CP238
# In short: as §1
# CP247 = tested on: CP247
# In short: as §1
# Potency is the fitted concentration of half-maximal effect.
SMILES,Potency (CP192),Potency (CP194),Potency (CP201),Potency (CP203),Potency (CP211),Potency (CP215),Potency (CP217),Potency (CP237),Potency (CP238),Potency (CP247)
CCCC(C)(COC(N)=O)COC(=O)NC1CC1 (stereo unspecified),inactive,inactive,inactive,inactive,inactive,inactive,inactive,inactive,inactive,inactive
O=C(CCl)c1ccc(Oc2ccc(C(=O)CCl)cc2)cc1,inactive,inactive,inactive,inactive,inactive,inactive,inactive,inactive,inactive,inactive
O=C(NC(=O)c1c(F)cccc1F)Nc1ccc(Cl)c(Oc2ncc(C(F)(F)F)cc2Cl)c1,inactive,inactive,inactive,inactive,inactive,,inactive,inactive,inactive,inactive
O=C1CC[C@@]2(O)C3Cc4ccc(O)c5c4C2(CCN3CC2CC2)[C@H]1O5 (stereo partly specified),inactive,inactive,inactive,inactive,inactive,inactive,inactive,inactive,inactive,inactive
O=C/C=C/c1ccccc1,inactive,inactive,inactive,,inactive,inactive,inactive,inactive,inactive,inactive
COCC(C)N(C(=O)CCl)c1c(C)csc1C (stereo unspecified),inactive,inactive,inactive,,inactive,inactive,inactive,inactive,inactive,inactive
CC[N+](C)(CC)CCOC(=O)C(O)(c1ccccc1)c1ccccc1,inactive,inactive,inactive,,inactive,inactive,inactive,inactive,inactive,inactive
COC1=CC=C2[C@H]3Cc4ccc(OC)c5c4[C@@]2(CCN3C)[C@H]1O5,inactive,inactive,inactive,inactive,inactive,inactive,inactive,,inactive,inactive
ClCC1CO1 (stereo unspecified),inactive,inactive,inactive,,inactive,inactive,inactive,inactive,inactive,inactive
CCC1(C)CC(=O)NC(=O)C1,inactive,inactive,inactive,,inactive,inactive,inactive,inactive,inactive,inactive
FC(F)OC(F)(F)C(F)Cl (stereo unspecified),inactive,inactive,inactive,,inactive,inactive,inactive,inactive,inactive,inactive
O=C1CN=C(c2ccccc2)c2cc(Cl)ccc2N1CC1CC1,inactive,inactive,inactive,,inactive,inactive,inactive,inactive,inactive,
CCC(C)(S(=O)(=O)CC)S(=O)(=O)CC,inactive,inactive,inactive,,inactive,inactive,inactive,inactive,inactive,inactive
CC(C)(O)C1C2OC(=O)C1C1(O)CC3OC34C(=O)OC2C14C (stereo unspecified),inactive,inactive,inactive,,inactive,inactive,inactive,inactive,inactive,inactive
S=C(S)N1CCNCC1,inactive,inactive,inactive,,inactive,inactive,inactive,inactive,inactive,inactive
CCC1(c2ccccc2)C(=O)NC(=O)N(C(=O)c2ccccc2)C1=O (stereo unspecified),inactive,inactive,inactive,,inactive,inactive,inactive,inactive,inactive,
C[C@H]1CC[C@@H]2[C@@H](C)[C@H]3[C@H](C[C@H]4[C@@H]5CC=C6CC(O[C@@H]7O[C@H](CO)[C@H](O)[C@H](O[C@@H]8O[C@H](CO)[C@@H](O)[C@H](O)[C@H]8O)[C@H]7O[C@H]7O[C@@H](C)[C@H](O)[C@@H](O)[C@H]7O)CC[C@]6(C)[C@H]5CC[C@]34C)N2C1 (stereo partly specified),inactive,inactive,inactive,inactive,inactive,inactive,inactive,inactive,inactive,inactive
C[CH2][Hg][S]c1ccccc1C(=O)O,4.78 µM (active),3.01 µM (active),4.26 µM (active),,4.26 µM (active),1.51 µM (active),3.98 µM (active),1.26 µM (active),3.55 µM (active),3.16 µM (active)
ClC(Cl)(Cl)Cl,inactive,inactive,inactive,,inactive,inactive,inactive,inactive,inactive,inactive
Cc1sc2ccccc2c1CC1=NCCN1,inactive,inactive,inactive,inactive,inactive,inactive,inactive,,inactive,inactive
NCC(O)c1cccc(O)c1 (stereo unspecified),inactive,inactive,inactive,,inactive,inactive,inactive,inactive,inactive,inactive
